Results: PubChem BioAssay AID696 (Sanford-Burnham Center for Chemical Genomics, 2007)
The campaign covered roughly 96,000 compounds. About 1,200 (1.2%) were called active. The full list was thinned out, with actives kept by preference. Unmarked numbers belong to inactive results. Rule as the data show it: active = activation fold above about 2; inactive = the rest.

biological target: Alkaline phosphatase, placental type (Homo sapiens) (UniProt P05187); test: activation of human placental alkaline phosphatase – biochemical, luminescence, HTS (AID 696); conditions: purified PLAP enzyme, luminescent substrate read-out; at 20 µM; active compounds read high
Sequence (P05187 whole entry, looked up): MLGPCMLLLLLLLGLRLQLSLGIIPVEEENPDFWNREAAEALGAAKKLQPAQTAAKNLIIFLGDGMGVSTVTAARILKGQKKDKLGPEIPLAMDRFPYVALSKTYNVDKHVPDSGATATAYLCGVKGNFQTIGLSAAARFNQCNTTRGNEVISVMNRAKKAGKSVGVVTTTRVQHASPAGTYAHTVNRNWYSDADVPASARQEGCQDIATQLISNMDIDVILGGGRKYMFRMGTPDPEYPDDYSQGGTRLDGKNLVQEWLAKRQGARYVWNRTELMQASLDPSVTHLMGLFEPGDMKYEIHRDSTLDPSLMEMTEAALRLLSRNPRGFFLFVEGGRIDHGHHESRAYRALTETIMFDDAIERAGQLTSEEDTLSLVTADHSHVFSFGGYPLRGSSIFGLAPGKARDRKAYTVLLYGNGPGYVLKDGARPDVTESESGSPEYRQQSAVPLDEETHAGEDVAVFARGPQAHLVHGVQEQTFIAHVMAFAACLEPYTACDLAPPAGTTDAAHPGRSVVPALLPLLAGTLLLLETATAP

Row | SMILES | activation fold
1 | COc1cc(Cn2c(N)c(C(=O)NCc3ccco3)c3nc4ccccc4nc32)cc(OC)c1OC | 2.1 (active)
2 | Nc1ccc(C(=O)N/N=C2/CN3CCC2CC3)cc1 | 0.9
3 | CCOC(=O)c1c(N)n(CCN2CCOCC2)c2nc3ccccc3nc12 | 1.1
4 | CCOC(=O)c1c(N)n(Cc2ccccc2)c2nc3ccccc3nc12 | 0.9
5 | CCOc1ccc(C2SCC(=O)Nc3c2c(C)nn3C2CCOC(C)(C)C2)cc1 (stereo not given) | 1.5
